In PubChem BioAssay AID1159580 (chemical genetic matrix, 2015):
Several values for one entry are separate records, joined by “and”; a condition that tells them apart may be missing. Identical values can stand only once. The campaign covered roughly 5,500 compounds. About 2,000 (36%) were called active. Another 18% or so got no clear call; they are omitted. No stated cut-off is given here; in the data, active means normalized growth mostly below about 0.91 (no sharp cut-off); inconclusive means no clear call, values can overlap the other calls; inactive means mostly above about 0.92. This is one part of the list.

Assay: chemical genetic growth profiling, strain panel (AID 1159580);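 further: tested at 20 µM; growth read once vehicle control cultures reached saturation at 30 °C; 1 = growth at the plate median or of vehicle wells; lower values mean less growth of the strain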
Conditions: S. cerevisiae deletion strains, growth OD

Measured: normalized growth

NCCC(=O)N[C@@H](Cc1cnc[nH]1)C(=O)O
inactive: locus YAL021C, strain ccr4, hits give low values 0.997 | locus YAL026C, strain drs2, hits give low values 1.01 | locus YAL030W, strain snc1, hits give low values 1.01 | locus YBL061C, strain skt5, hits give low values 1.01 | locus YBR009C, strain hhf1, hits give low values 1.01 | locus YBR021W, strain FUR4, hits give low values 1.06 | locus YBR023C, strain chs3, hits give low values 1 | locus YBR171W, strain sec66, hits give low values 1.02 | locus YBR229C, strain ROT2, hits give low values 0.993 | locus YBR231C, strain swc5, hits give low values 1.01 | locus YBR279W, strain paf1, hits give low values 1.01 | locus YCL011C, strain gbp2, hits give low values 1.01 | locus YCL016C, strain dcc1, hits give low values 1.01 | locus YCL029C, strain bik1, hits give low values 0.967 | locus YCL061C, strain MRC1, hits give low values 1.01 | locus YCL069W, strain vba3, hits give low values 1.01 | locus YCR088W, strain abp1, hits give low values 1.01 | locus YDL005C, strain med2, hits give low values 1.01 | locus YDL035C, strain GPR1, hits give low values 0.997 | locus YDL040C, strain nat1, hits give low values 0.998 | locus YDL074C, strain BRE1, hits give low values 1.01 | locus YDL101C, strain DUN1, hits give low values 0.994 | locus YDL134C, strain PPH21, hits give low values 1.04 | locus YDL185W, strain tfp1, hits give low values 0.957 | locus YDL192W, strain arf1, hits give low values 0.98 | locus YDR001C, strain nth1, hits give low values 1.01 | locus YDR069C, strain doa4, hits give low values 1.01 | locus YDR101C, strain arx1, hits give low values 0.99 | locus YDR137W, strain rgp1, hits give low values 1.01 | locus YDR159W, strain sac3, hits give low values 1.02 | locus YDR162C, strain NBP2, hits give low values 1.03 | locus YDR195W, strain ref2 0.978 | locus YDR297W, strain sur2, hits give low values 1.01 | locus YDR318W, strain mcm21, hits give low values 0.986 | locus YDR334W, strain swr1, hits give low values 1.01 | locus YDR335W, strain msn5, hits give low values 1.01 | locus YDR388W, hits give low values 0.979 | locus YDR392W, strain spt3, hits give low values 1.03 | locus YDR502C, strain sam2, hits give low values 0.997 | locus YEL003W, strain gim4, hits give low values 1.02 | locus YEL037C, strain rad23, hits give low values 1.01 | locus YEL061C, strain CIN8 (second series), hits give low values 1.01 | locus YEL061C, strain CIN8, hits give low values 0.997 | locus YER015W, strain faa2, hits give low values 1.01 | locus YER016W, strain bim1, hits give low values 1 | locus YER110C, hits give low values 0.972 | locus YER111C, strain swi4, hits give low values 0.992 | locus YER155C, strain BEM2 (second series), hits give low values 1.03 | locus YER155C, strain BEM2, hits give low values 0.999 | locus YER167W, strain BCK2, hits give low values 0.99 | locus YFR010W, strain ubp6, hits give low values 1.02 | locus YGL078C, strain dbp3, hits give low values 0.999 | locus YGL086W, strain mad1, hits give low values 1 | locus YGL167C, strain pmr1, hits give low values 1.01 | locus YGL173C, strain kem1, hits give low values 1.01 | locus YGL227W, strain vid30, hits give low values 1.01 | locus YGL240W, strain doc1, hits give low values 1.01 | locus YGL248W, strain PDE1, hits give low values 1 | locus YGL253W, strain hxk2, hits give low values 1.02 | locus YGR135W, strain pre9, hits give low values 0.977 | locus YGR229C, strain SMI1, hits give low values 1.02 | locus YGR252W, strain gcn5, hits give low values 1.05 | locus YHR013C, strain ard1, hits give low values 1.04 | locus YHR027C, strain rpn1, hits give low values 1.02 | locus YHR030C, strain SLT2, hits give low values 0.983 and 1.01 | locus YHR079C, strain IRE1 (second series), hits give low values 0.979 | locus YHR079C, strain IRE1, hits give low values 1.02 | locus YHR094C, strain hxt1, hits give low values 0.987 | locus YHR129C, strain ARP1, hits give low values 0.994 | locus YHR142W, strain chs7, hits give low values 1.03 | locus YHR200W, strain rpn10, hits give low values 0.986 | locus YIL066C, strain RNR3, hits give low values 1.01 | locus YIL073C, strain SPO22, hits give low values 0.942 | locus YIL125W, strain kgd1, hits give low values 0.975 | locus YIR030C, strain dcg1, hits give low values 0.983 | locus YJL092W, strain hpr5, hits give low values 1.01 | locus YJL095W, strain BCK1 (second series), hits give low values 1.02 | locus YJL095W, strain BCK1, hits give low values 1.02 and 1.01 | locus YJL115W, strain asf1, hits give low values 1.02 | locus YJL129C, strain trk1, hits give low values 1.02 | locus YJL134W, strain LCB3, hits give low values 0.988 | locus YJL154C, strain vps35, hits give low values 1.01 | locus YJL164C, strain tpk1, hits give low values 1.01 | locus YJL166W, strain qcr8, hits give low values 1.01 | locus YJL168C, strain set2, hits give low values 0.985 | locus YJL187C, strain SWE1 (second series), hits give low values 0.999 | locus YJL187C, strain SWE1, hits give low values 1 | locus YJR043C, strain POL32, hits give low values 1.02 | locus YJR066W, strain TOR1, hits give low values 0.968 | locus YKL009W, strain mrt4, hits give low values 0.94 | locus YKL068W, hits give low values 0.978 | locus YKL085W, strain MDH1 (second series), hits give low values 0.975 | locus YKL085W, strain MDH1, hits give low values 0.975 | locus YKL160W, strain elf1, hits give low values 1.01 | locus YKL190W, strain CNB1, hits give low values 0.991 | locus YKR001C, strain vps1, hits give low values 1.02 | locus YKR026C, strain gcn3, hits give low values 1.01 | locus YKR091W, strain srl3, hits give low values 1.01 | locus YLL001W, strain dnm1, hits give low values 1 | locus YLL026W, hits give low values 1.01 | locus YLL041C, strain sdh2, hits give low values 1.01 | locus YLR027C, strain aat2, hits give low values 0.997 | locus YLR039C, strain RIC1, hits give low values 1.01 | locus YLR058C, strain SHM2, hits give low values 0.987 | locus YLR102C, strain apc9, hits give low values 0.991 | locus YLR113W, strain HOG1, hits give low values 0.985 | locus YLR221C, strain rsa3, hits give low values 1.01 | locus YLR258W, strain gsy2, hits give low values 1.02 | locus YLR262C, strain YPT6 (second series), hits give low values 1.02 | locus YLR262C, strain YPT6, hits give low values 0.93 | locus YLR268W, strain sec22, hits give low values 0.982 | locus YLR320W, strain mms22, hits give low values 1.02 | locus YLR330W, strain CHS5, hits give low values 0.983 | locus YLR342W, strain FKS1 (second series), hits give low values 1.01 | locus YLR342W, strain FKS1, hits give low values 1.02 | locus YLR357W, strain rsc2, hits give low values 1.03 | locus YLR370C, strain arc18, hits give low values 1.01 | locus YLR371W, strain rom2, hits give low values 0.978 | locus YLR384C, strain iki3, hits give low values 1.02 | locus YLR418C, strain cdc73, hits give low values 1 | locus YML016C, strain PPZ1, hits give low values 0.992 | locus YML032C, strain rad52, hits give low values 0.976 | locus YML120C, strain ndi1, hits give low values 1.01 | locus YML124C, strain tub3, hits give low values 0.986 | locus YMR058W, strain fet3, hits give low values 1.02 | locus YMR078C, strain ctf18, hits give low values 0.984 | locus YMR125W, strain sto1, hits give low values 1.01 | locus YMR129W, hits give low values 1.01 | locus YMR205C, strain PFK2, hits give low values 1.01 | locus YMR223W, strain ubp8, hits give low values 0.979 | locus YMR231W, strain pep5, hits give low values 0.985 | locus YMR307W, strain GAS1, hits give low values 1.08 | locus YNL067W, strain RPL9B, hits give low values 1.01 | locus YNL071W, strain lat1, hits give low values 1.01 | locus YNL128W, strain TEP1, hits give low values 0.989 | locus YNL153C, strain GIM3, hits give low values 1.02 | locus YNL183C, strain NPR1, hits give low values 0.983 | locus YNL209W, strain ssb2, hits give low values 1 | locus YNL233W, strain BNI4, hits give low values 1.03 | locus YNL248C, strain rpa49, hits give low values 1.02 | locus YNL250W, strain rad50, hits give low values 0.97 | locus YNL271C, strain bni1, hits give low values 0.988 | locus YNL298W, strain CLA4, hits give low values 0.996 | locus YNL307C, strain MCK1, hits give low values 0.984 | locus YNL322C, strain KRE1 (second series), hits give low values 1.02 | locus YNL322C, strain KRE1, hits give low values 0.994 | locus YNR049C, strain mso1, hits give low values 1.01 | locus YNR052C, strain pop2, hits give low values 0.982 | locus YOL012C, strain htz1 0.915 | locus YOL147C, strain pex11, hits give low values 0.993 | locus YOR001W, strain rrp6, hits give low values 1.01 | locus YOR061W, strain CKA2, hits give low values 0.99 | locus YOR069W, strain VPS5, hits give low values 0.993 | locus YOR070C, strain gyp1, hits give low values 1.02 | locus YOR080W, strain dia2, hits give low values 1 | locus YOR083W, strain WHI5, hits give low values 1.02 | locus YOR106W, strain vam3, hits give low values 1.03 | locus YOR136W, strain idh2, hits give low values 0.99 | locus YOR144C, strain elg1, hits give low values 1.01 | locus YOR184W, strain ser1, hits give low values 1.01 | locus YOR231W, strain MKK1, hits give low values 1.02 | locus YOR265W, strain rbl2, hits give low values 0.999 | locus YOR270C, strain vph1, hits give low values 1.08 | locus YOR290C, strain snf2, hits give low values 1.02 | locus YOR316C, strain cot1, hits give low values 0.983 | locus YPL051W, strain arl3, hits give low values 1.01 | locus YPL055C, strain LGE1, hits give low values 1.03 | locus YPL078C, strain atp4, hits give low values 1.01 | locus YPL106C, strain sse1, hits give low values 1.02 | locus YPL240C, strain hsp82, hits give low values 1.01 | locus YPL241C, strain CIN2, hits give low values 0.996 | locus YPL256C, strain CLN2, hits give low values 1.04 | locus YPR119W, strain clb2, hits give low values 0.984 | locus YPR141C, strain kar3, hits give low values 0.973 | locus YPR163C, strain tif3, hits give low values 0.975 | locus YPR167C, strain met16, hits give low values 1.01 | strain wtn01, hits give low values 0.999
